Bioassay records: PubChem BioAssay, National Center for Advancing Translational Sciences (NCATS)
Only some compounds are listed: those with a hit (about 2.8% of all), similar ones and a draw of the others.
Pol eta inh-1 – DNA polymerase eta (human) inhibition; Q9Y253; recombinant Pol eta, fluorescent DNA replication assay; Potency, µM (series often up to 114 µM), for inactives: top-dose activity change, negative = inhibition, actives largely listed as inhibitors; hit rate 1.2% among 390,000; also: potency is read from the fitted curve at half-maximal effect; % is scaled to controls: 0 for no effect and ±100 for the full control effect
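Fluorescent replication assay: 50 nM final substrate added after a 15 min room-temperature compound preincubation with 10 nM enzyme. Signal taken at 0 min and again at 10 min.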
Pol iota inh – inhibitors of human DNA polymerase iota; Q9UNA4; Pol iota fluorescent replication assay, 10 min; Potency, µM (titrated, usually from 115 µM), inactives show top-dose activity, negative = inhibition, most hits filed as inhibitors; hit rate 1% among 390,000; AID 588590; also: potency is read from the fitted curve at half-maximal effect
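Fluorescent replication assay read twice, at 0 min and 10 min after adding 50 nM (final) substrate. Enzyme (10 nM) and compounds were first incubated 15 min at room temperature; enzyme-free buffer wells were negative controls.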
FEN1 inhibitor – inhibitors of human flap endonuclease 1 | P39748 | Recombinant FEN1 flap cleavage, fluorescence, 15 min | Potency, µM (series often up to 114 µM), without a hit: at the top dose activity change, negative = inhibition, usual class: inhibitors | hit rate 0.35% among 390,000; also: potency is read from the fitted curve at half-maximal effect; % is scaled to controls: 0 for no effect and ±100 for the full control effect; nearly all actives have a fitted effect of over 65% in size
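Recombinant FEN1 (10 nM) was preincubated with pin-transferred compounds for 15 min at room temperature, then flap DNA substrate (50 nM final) was added. Plates were read at 0 and 15 min, and normalized concentration–response data were fitted to a four-parameter Hill equation.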
POLB inh – inhibitors of human DNA polymerase beta; P06746; Pol beta primer extension/strand displacement, fluorescence kinetic; AID 485314; hit rate 1.3% among 340,000; Potency, µM (doses to about 114 µM), without a hit: at the top dose activity change, negative = inhibition, usual class: inhibitors; also: potency is read from the fitted curve at half-maximal effect; % is scaled to controls: 0 for no effect and ±100 for the full control effect
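Human Pol beta at 10 nM; strand-displacement substrate 50 nM final. Compound exposure 15 min at room temperature before start, reaction 10 min at room temperature.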
Pol kappa inh-1 – DNA polymerase kappa (human) inhibition; Q9UBT6; purified Pol kappa, fluorescent DNA synthesis assay, 10 min; Potency, µM (highest dose often 107 µM), for the others: at the top dose activity, negative = inhibition, usual class: inhibitors; hit rate 0.53% among 400,000; also: potency is read from the fitted curve at half-maximal effect; % is scaled to controls: 0 for no effect and ±100 for the full control effect
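50 nM final substrate added after 15 min RT preincubation of 10 nM Pol kappa with compound; fluorescence read at 0 and 10 min.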
PI5P4Ka inh – PI5P4K alpha (human) kinase inhibition | max response, % | hit rate 1.2% among 330,000 | P48426 | PI5P4Kalpha enzyme, ADP-Glo luminescence, 60 min; stronger effect = lower value | AID 652105; active = max response of -50% or lower; inconclusive = between -30% and -50%; inactive = -30% or higher; also: value at the top dose of about 77 µM; % is scaled to controls: 0 for no effect and ±100 for the full control effect
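Luminescence from ADP-Glo served as readout of PI5P4Kalpha activity in a qHTS format. Reaction: enzyme, substrate, compound, ATP at 5 microM final, 60 min at RT.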
Pol kappa inh-2 – Pol kappa (human) inhibition, cherry-pick confirmation. shares compounds with Pol eta inh-1. purified Pol-kappa, fluorescent strand-displacement substrate. Potency, µM, actives largely listed as inhibitors. hit rate 76% among 920. AID 720501; also: potency is read from the fitted curve at half-maximal effect
Pol eta inh-2 – confirmation of human DNA polymerase eta inhibitors; shares compounds with Pol eta inh-1; Pol eta primer extension, TAMRA/BHQ fluorescence, 10 min; Potency, µM, actives largely listed as inhibitors; hit rate 64% among 2,600; also: potency is read from the fitted curve at half-maximal effect
An asterisk follows results filed as active; ? = inconclusive; . = no result given; [ ] = dose if it differs, or a comment. Unless noted, calls follow the shape of the dose curve; as a rule, active = well fitted curve in the direction sought with a large enough effect; inconclusive = small, poorly fitted or top-dose-only effect, or another doubt; inactive = no such curve, though single readings can be large; an effect the other way counts as inactive or inconclusive.

SMILES	Pol eta inh-1	Pol iota inh	FEN1 inhibitor	POLB inh	Pol kappa inh-1	PI5P4Ka inh	Pol eta inh-2	others
C/C=C\C=C/C(=O)Nc1cccc(C2=NOC3(C2)C[C@@H](C(N)=O)N(C(=O)C2(C)CC2)C3)c1 (stereo partly specified)	?	44.7µM*	-13.5%	29.1%	-13.3%	?	67.5*
Cn1c(CCC(N)=O)nnc1SCC(=O)Nc1ccccc1C(=O)NC1CC1	-9.1%	-10.5%	-1.9%	.	-17.7%	-9.6	.
N#C/C(=C\c1ccc(-c2ccc(Cl)c(C(=O)O)c2)o1)c1nc2ccccc2[nH]1	22.4µM*	22.4µM*	-33.1%	?	-24.9%	.	60.1*
Cc1ccc(NC2=NCCC2)cc1Cl	-5.6%	13.1%	2.3%	8.8%	-3.0%	1.1	.
NC(=O)N/N=C/c1coc2ccc3ccccc3c2c1=O	-1.8%	-0.9%	7.6%	2.6%	-3.6%	-13.9	.
Cc1c(C(=O)Nc2ccc(S(=O)(=O)Nc3ncccn3)cc2)oc2ccccc12	28.2µM*	?	-14.8%	.	?	-28.2	42.6*
O=C(O)CCN1CCc2ccccc21	17.8µM*	?	-10.0%	?	?	4.1	?
Cc1cc(=O)oc2cc(OCC(=O)NC(Cc3c[nH]c4ccc(O)cc34)C(=O)O)c(Cl)cc12 (stereo unspecified)	25.1µM*	70.8µM*	-26.5%	?	?	-3.9	?
O=C(N/N=C/c1ccncc1)c1cc([N+](=O)[O-])cc([N+](=O)[O-])c1O	25.1µM*	?	-11.7%	0.4%	-5.2%	?	?
N#CC1=C(S)N(c2ccccc2)C(c2ccc(-c3ccc(Cl)c(Cl)c3)o2)NC1=O (stereo unspecified)	-2.2%	?	-17.4%	?	-0.1%	-8.0	.
CCN(CC)Cc1cc(O)c(CN(CC)CC)cc1O	50.1µM*	?	?	3.55µM*	8.91µM*	-10.7	?
O=C(CN(Cc1cccs1)C(=O)CCC(=O)Nc1ccccn1)NCc1ccccc1	-14.0%	51.7%	-2.3%	13.4%	1.7%	-20.8	.
Cn1c2ccccc2c2cc(/C=N/NC(=O)c3cc(O)cc(O)c3)ccc21	22.4µM*	28.2µM*	39.8µM*	89.1µM*	?	-73.7*	53.6*	Pol kappa inh-2=47.4*
C=CCOCCN1C(=O)C2C3C=CC(C2C1=O)C1C2C(=O)N(CCOCC=C)C(=O)C2C31 (stereo unspecified)	20µM*	28.2µM*	-5.0%	?	?	-2.3	67.5*
O=C(N/N=C\c1ccc(-c2ccc([N+](=O)[O-])cc2)o1)c1ccc2c(c1)OCO2	-21.8%	11.3%	-0.3%	2.6%	9.7%	-12.2	.
CC1OC(OC2C(Oc3c(-c4ccc(O)cc4)oc4cc(O)cc(O)c4c3=O)OC(COC3O[C@@H](C)[C@H](O)[C@@H](O)C3O)C(O)C2O)C(O)C(O)C1O (stereo partly specified)	-14.3%	4.8%	-12.5%	.	-2.6%	5.6	.
COc1ccc(-c2ccc(/C=C3\C(=O)N(c4ccccc4)N=C3c3ccccc3)o2)c([N+](=O)[O-])c1	12.0%	5.7%	0.9%	?	-5.8%	-10.0	.
Cc1ccc2c(=O)cc(C(=O)Nc3nc4ccc(Cl)cc4s3)oc2c1C	79.4µM*	?	?	6.31µM*	?	.	?
CCC(C)(C)C1CCc2c(sc(NC(=O)c3ccccc3C(=O)O)c2C#N)C1 (stereo unspecified)	?	26.4%	-1.3%	-33.6%	-33.1%	?	.	Pol kappa inh-2=?
Cc1cccc(NC(=O)CN2C(=O)S/C(=C\c3ccc(O)c([N+](=O)[O-])c3)C2=O)c1	?	-8.3%	-1.4%	?	-15.3%	?	.
Cc1ccccc1S(=O)(=O)NC(=O)C1(C)CCN1C(=O)Cc1ccc(C(C)(C)C)cc1 (stereo unspecified)	.	.	.	.	.	2.5	.
